About 7,900 targets were measured; listed, in parts, are those with a hit and a random draw of the rest. About 0.6% of all pairs of compound and target were hits. Values without a mark were called inactive.
Columns and labels:
Assay in all cases: log2 fold change, soluble protein after heating vs DMSO (PISA); higher = thermal stabilisation; K562 cells, 10 uM, 30 min; active = over 0.2 and 3.5 SD of the protein, either way, in both replicates (recomputed)
bafetinib = compound: Cc1ccc(NC(=O)c2ccc(CN3CC[C@H](N(C)C)C3)c(C(F)(F)F)c2)cc1Nc1nccc(-c2cncnc2)n1 [bafetinib]
Method in brief: (§1)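 Values are thermal stability changes relative to control samples and are taken from duplicates. They are stated as log2 fold changes. Before quantification by TMTpro 16plex LC-MS/MS with equalised channel sums, K562 cells at 2×10^6 cells/mL were treated with 10 μM compound for 30 min, heated in aliquots for 3 min across 48°C-58°C, pooled, extracted in PBS with 0.5% NP-40 at 4°C, and centrifuged at 21,000xg for 90 min to give the soluble supernatant.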

[1] = compound: Cc1cccc(CC(=O)N2CCc3c2ccc(-c2cn(C)c4ncnc(N)c24)c3F)n1
Method in brief: as §1

nilotinib = compound: Cc1cn(-c2cc(NC(=O)c3ccc(C)c(Nc4nccc(-c5cccnc5)n4)c3)cc(C(F)(F)F)c2)cn1 [nilotinib]
Method in brief: as §1

[2] = compound: Cc1nc(Nc2n[nH]c3c2CN(C(=O)N[C@H](CN(C)C)c2ccccc2)C3(C)C)c2sccc2n1
Method in brief: as §1

dasatinib = compound: Cc1nc(Nc2ncc(C(=O)Nc3c(C)cccc3Cl)s2)cc(N2CCN(CCO)CC2)n1 [dasatinib]
Method in brief: as §1

[3] = compound: Cc1ncc(-c2ccnc(Nc3ccc(S(C)(=O)=O)cc3)n2)n1C(C)C
Method in brief: as §1

[4] = compound: Cn1cc(-c2ccc3c(c2)CCN3C(=O)Cc2cccc(C(F)(F)F)c2)c2c(N)ncnc21
Method in brief: as §1

[5] = compound: Cn1cc(-c2ccc3nnc(C(F)(F)c4ccc5ncccc5c4)n3n2)cn1
Method in brief: as §1

tipifarnib = compound: Cn1cncc1[C@@](N)(c1ccc(Cl)cc1)c1ccc2c(c1)c(-c1cccc(Cl)c1)cc(=O)n2C [tipifarnib]
Method in brief: as §1

mubritinib = compound: FC(F)(F)c1ccc(/C=C/c2nc(COc3ccc(CCCCn4ccnn4)cc3)co2)cc1 [mubritinib]
Method in brief: as §1

[6] = compound: NC(=O)Nc1cc(-c2cccc(F)c2)sc1C(=O)N[C@H]1CCCNC1
Method in brief: as §1

[7] = compound: NC(=O)c1cnc(N[C@@H]2CCCC[C@@H]2N)nc1Nc1cccc(-n2nccn2)c1
Method in brief: as §1

[8] = compound: NC1(c2ccc(-c3nc4ccn5c(=O)[nH]nc5c4cc3-c3ccccc3)cc2)CCC1
Method in brief: as §1

[9] = compound: NCC(=O)Nc1ccc(-n2nc(C(F)(F)F)cc2-c2ccc3c(ccc4ccccc43)c2)cc1
Method in brief: as §1

entinostat = compound: Nc1ccccc1NC(=O)c1ccc(CNC(=O)OCc2cccnc2)cc1 [entinostat]
Method in brief: as §1

vorinostat = compound: O=C(CCCCCCC(=O)Nc1ccccc1)NO [vorinostat]
Method in brief: as §1

citarinostat = compound: O=C(CCCCCCNC(=O)c1cnc(N(c2ccccc2)c2ccccc2Cl)nc1)NO [citarinostat]
Method in brief: as §1

silmitasertib = compound: O=C(O)c1ccc2c(c1)nc(Nc1cccc(Cl)c1)c1ccncc12 [silmitasertib]
Method in brief: as §1

[10] = compound: O=C1NC(=O)C(c2cnc3ccccn23)=C1c1cn2c3c(cc(F)cc13)CN(C(=O)N1CCCCC1)CC2
Method in brief: as §1

[11] = compound: c1cc(OCCN2CCCCC2)cc(-c2n[nH]c3ccc(-c4nnc[nH]4)cc23)c1
Method in brief: as §1

## TGFBRAP1 (UniProt Q8WUH2)
Chain of UniProt Q8WUH2 (Q8WUH2 whole entry, looked up): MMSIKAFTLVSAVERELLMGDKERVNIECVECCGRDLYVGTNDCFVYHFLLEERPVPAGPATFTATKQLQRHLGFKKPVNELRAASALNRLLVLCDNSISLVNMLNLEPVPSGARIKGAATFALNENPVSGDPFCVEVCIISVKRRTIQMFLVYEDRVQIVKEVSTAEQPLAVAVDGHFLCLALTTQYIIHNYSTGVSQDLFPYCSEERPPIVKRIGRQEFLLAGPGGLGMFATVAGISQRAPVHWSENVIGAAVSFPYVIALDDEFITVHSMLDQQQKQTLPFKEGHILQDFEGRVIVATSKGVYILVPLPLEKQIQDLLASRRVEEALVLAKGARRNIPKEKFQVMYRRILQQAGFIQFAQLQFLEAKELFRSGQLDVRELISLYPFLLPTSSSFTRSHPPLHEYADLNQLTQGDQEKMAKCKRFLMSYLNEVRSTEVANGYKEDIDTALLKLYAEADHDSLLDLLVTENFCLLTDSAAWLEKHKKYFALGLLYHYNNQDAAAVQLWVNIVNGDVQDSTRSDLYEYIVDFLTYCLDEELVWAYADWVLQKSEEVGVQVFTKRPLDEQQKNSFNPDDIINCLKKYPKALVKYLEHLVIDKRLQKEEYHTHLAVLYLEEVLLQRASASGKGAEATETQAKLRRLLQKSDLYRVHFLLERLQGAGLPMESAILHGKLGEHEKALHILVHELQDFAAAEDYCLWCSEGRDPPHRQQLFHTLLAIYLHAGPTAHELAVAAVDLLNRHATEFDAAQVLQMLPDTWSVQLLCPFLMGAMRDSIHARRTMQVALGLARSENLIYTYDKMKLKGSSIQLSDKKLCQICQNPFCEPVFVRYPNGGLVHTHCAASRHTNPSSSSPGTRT
bafetinib
  log2 fold change: -0.05
[1]
  log2 fold change: 0.482 (active)
nilotinib
  log2 fold change: -0.122
[2]
  log2 fold change: -0.125
dasatinib
  log2 fold change: -0.153
[3]
  log2 fold change: 0.091
[4]
  log2 fold change: -0.151
[5]
  log2 fold change: -0.16
tipifarnib
  log2 fold change: 0.032
mubritinib
  log2 fold change: 0.053
[6]
  log2 fold change: 0.065
[7]
  log2 fold change: -0.03
[8]
  log2 fold change: -0.209
[9]
  log2 fold change: -0.006
entinostat
  log2 fold change: -0.013
vorinostat
  log2 fold change: 0.256
citarinostat
  log2 fold change: -0.367
silmitasertib
  log2 fold change: 0.056
[10]
  log2 fold change: 0.069
[11]
  log2 fold change: 0.013

## SUGP1 (UniProt Q8IWZ8)
Chain of UniProt Q8IWZ8 (Q8IWZ8 whole entry, looked up): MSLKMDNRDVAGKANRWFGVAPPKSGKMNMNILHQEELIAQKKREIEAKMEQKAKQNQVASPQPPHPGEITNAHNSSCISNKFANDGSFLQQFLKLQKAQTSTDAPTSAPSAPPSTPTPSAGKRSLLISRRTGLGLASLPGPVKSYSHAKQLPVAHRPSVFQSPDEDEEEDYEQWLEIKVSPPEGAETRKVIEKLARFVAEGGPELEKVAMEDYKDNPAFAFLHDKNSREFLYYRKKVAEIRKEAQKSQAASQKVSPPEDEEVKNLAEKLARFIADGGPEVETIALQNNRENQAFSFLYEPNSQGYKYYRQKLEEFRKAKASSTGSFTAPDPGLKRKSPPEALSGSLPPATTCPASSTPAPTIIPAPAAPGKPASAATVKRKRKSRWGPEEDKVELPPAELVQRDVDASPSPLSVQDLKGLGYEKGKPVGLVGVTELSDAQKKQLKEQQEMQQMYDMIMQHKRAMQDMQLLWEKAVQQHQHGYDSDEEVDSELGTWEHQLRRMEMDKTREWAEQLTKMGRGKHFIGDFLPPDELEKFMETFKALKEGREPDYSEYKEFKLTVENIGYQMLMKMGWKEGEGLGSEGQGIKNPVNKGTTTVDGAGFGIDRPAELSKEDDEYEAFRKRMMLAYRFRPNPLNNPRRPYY
bafetinib
  log2 fold change: -0.033
[1]
  log2 fold change: 0.012
nilotinib
  log2 fold change: -0.019
[2]
  log2 fold change: -0.058
dasatinib
  log2 fold change: -0.139
[3]
  log2 fold change: -0.043
[4]
  log2 fold change: 0.08
[5]
  log2 fold change: -0.012
tipifarnib
  log2 fold change: -0.007
mubritinib
  log2 fold change: 0.063
[6]
  log2 fold change: 0
[7]
  log2 fold change: -0.05
[8]
  log2 fold change: -0.073
[9]
  log2 fold change: -0.071
entinostat
  log2 fold change: 0.054
vorinostat
  log2 fold change: 0.077
citarinostat
  log2 fold change: 0.074
silmitasertib
  log2 fold change: 0.101
[10]
  log2 fold change: -0.065
[11]
  log2 fold change: 0.045

## SUCLA2 (UniProt Q9P2R7)
Chain of UniProt Q9P2R7 (Q9P2R7 whole entry, looked up): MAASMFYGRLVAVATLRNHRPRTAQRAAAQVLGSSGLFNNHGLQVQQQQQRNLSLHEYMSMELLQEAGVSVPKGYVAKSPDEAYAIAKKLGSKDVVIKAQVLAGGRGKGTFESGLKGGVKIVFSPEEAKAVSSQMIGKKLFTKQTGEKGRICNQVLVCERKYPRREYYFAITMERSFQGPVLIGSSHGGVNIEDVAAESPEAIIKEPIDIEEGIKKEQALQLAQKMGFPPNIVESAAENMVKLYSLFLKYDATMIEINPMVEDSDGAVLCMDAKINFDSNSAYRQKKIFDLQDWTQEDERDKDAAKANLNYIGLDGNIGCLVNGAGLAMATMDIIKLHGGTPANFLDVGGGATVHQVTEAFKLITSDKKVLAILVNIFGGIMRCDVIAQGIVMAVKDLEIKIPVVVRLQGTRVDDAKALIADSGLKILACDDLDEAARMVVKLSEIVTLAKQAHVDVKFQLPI
bafetinib
  log2 fold change: 0
[1]
  log2 fold change: -0.065
nilotinib
  log2 fold change: -0.098
[2]
  log2 fold change: 0.057
dasatinib
  log2 fold change: -0.149
[3]
  log2 fold change: -0.04
[4]
  log2 fold change: 0.005
[5]
  log2 fold change: 0.038
tipifarnib
  log2 fold change: -0.01
mubritinib
  log2 fold change: -0.697 (active)
[6]
  log2 fold change: -0.021
[7]
  log2 fold change: -0.058
[8]
  log2 fold change: -0.128
[9]
  log2 fold change: -0.077
entinostat
  log2 fold change: 0.014
vorinostat
  log2 fold change: 0.107
citarinostat
  log2 fold change: 0.068
silmitasertib
  log2 fold change: -0.039
[10]
  log2 fold change: -0.028
[11]
  log2 fold change: -0.046

## SLK isoform 2 (UniProt Q9H2G2)
bafetinib
  log2 fold change: -0.032
[1]
  log2 fold change: -0.076
nilotinib
  log2 fold change: -0.041
[2]
  log2 fold change: -0.169
dasatinib
  log2 fold change: -0.085
[3]
  log2 fold change: 0.015
[4]
  log2 fold change: -0.289 (active)
[5]
  log2 fold change: 0.004
tipifarnib
  log2 fold change: -0.018
mubritinib
  log2 fold change: 0.026
[6]
  log2 fold change: -0.314 (active)
[7]
  log2 fold change: -0.042
[8]
  log2 fold change: -0.058
[9]
  log2 fold change: -0.014
entinostat
  log2 fold change: 0.048
vorinostat
  log2 fold change: 0.006
citarinostat
  log2 fold change: 0.074
silmitasertib
  log2 fold change: 0.124
[10]
  log2 fold change: 0.009
[11]
  log2 fold change: -0.044

## TANK (UniProt Q92844)
Chain of UniProt Q92844 (Q92844 whole entry, looked up): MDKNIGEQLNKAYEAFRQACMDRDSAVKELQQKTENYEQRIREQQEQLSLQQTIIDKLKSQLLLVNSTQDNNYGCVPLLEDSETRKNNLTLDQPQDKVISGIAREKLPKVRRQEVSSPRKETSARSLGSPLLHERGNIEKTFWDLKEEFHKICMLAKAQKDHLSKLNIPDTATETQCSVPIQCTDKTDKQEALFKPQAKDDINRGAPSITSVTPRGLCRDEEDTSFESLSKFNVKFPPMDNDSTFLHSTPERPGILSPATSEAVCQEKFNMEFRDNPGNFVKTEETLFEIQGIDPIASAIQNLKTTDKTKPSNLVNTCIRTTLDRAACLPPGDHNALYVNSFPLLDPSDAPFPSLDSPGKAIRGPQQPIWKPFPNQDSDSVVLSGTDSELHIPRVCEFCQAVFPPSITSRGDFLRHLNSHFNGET
bafetinib
  log2 fold change: -0.049
[1]
  log2 fold change: -0.106
nilotinib
  log2 fold change: 0.054
[2]
  log2 fold change: 0.337 (active)
dasatinib
  log2 fold change: -0.025
[3]
  log2 fold change: 0.082
[4]
  log2 fold change: -0.021
[5]
  log2 fold change: -0.036
tipifarnib
  log2 fold change: -0.016
mubritinib
  log2 fold change: 0.03
[6]
  log2 fold change: 0.076
[7]
  log2 fold change: 0.041
[8]
  log2 fold change: -0.035
[9]
  log2 fold change: 0.023
entinostat
  log2 fold change: -0.001
vorinostat
  log2 fold change: -0.084
citarinostat
  log2 fold change: -0.022
silmitasertib
  log2 fold change: 0.064
[10]
  log2 fold change: 0.028
[11]
  log2 fold change: 0.01

## THADA (UniProt Q6YHU6)
bafetinib
  log2 fold change: 0
[1]
  log2 fold change: 0.027
nilotinib
  log2 fold change: -0.068
[2]
  log2 fold change: 0.045
dasatinib
  log2 fold change: -0.15
[3]
  log2 fold change: -0.028
[4]
  log2 fold change: 0.098
[5]
  log2 fold change: 0.055
tipifarnib
  log2 fold change: -0.1
mubritinib
  log2 fold change: 0.123
[6]
  log2 fold change: 0.004
[7]
  log2 fold change: -0.085
[8]
  log2 fold change: -0.147
[9]
  log2 fold change: -0.082
entinostat
  log2 fold change: 0.014
vorinostat
  log2 fold change: -0.001
citarinostat
  log2 fold change: 0.121
silmitasertib
  log2 fold change: -0.061
[10]
  log2 fold change: -0.025
[11]
  log2 fold change: -0.013

## SUPT5H (UniProt O00267)
bafetinib
  log2 fold change: -0.044
[1]
  log2 fold change: 0.033
nilotinib
  log2 fold change: -0.055
[2]
  log2 fold change: -0.042
dasatinib
  log2 fold change: -0.082
[3]
  log2 fold change: 0.01
[4]
  log2 fold change: 0.024
[5]
  log2 fold change: 0.036
tipifarnib
  log2 fold change: -0.037
mubritinib
  log2 fold change: 0.031
[6]
  log2 fold change: -0.031
[7]
  log2 fold change: -0.049
[8]
  log2 fold change: -0.129
[9]
  log2 fold change: -0.095
entinostat
  log2 fold change: 0.029
vorinostat
  log2 fold change: 0.043
citarinostat
  log2 fold change: 0.074
silmitasertib
  log2 fold change: 0.038
[10]
  log2 fold change: -0.115
[11]
  log2 fold change: -0.028

## SYMPK (UniProt Q92797)
bafetinib
  log2 fold change: -0.027
[1]
  log2 fold change: 0.036
nilotinib
  log2 fold change: -0.192
[2]
  log2 fold change: -0.001
dasatinib
  log2 fold change: -0.156
[3]
  log2 fold change: 0.037
[4]
  log2 fold change: -0.017
[5]
  log2 fold change: -0.043
tipifarnib
  log2 fold change: -0.152
mubritinib
  log2 fold change: 0.015
[6]
  log2 fold change: -0.018
[7]
  log2 fold change: 0.012
[8]
  log2 fold change: -0.287
[9]
  log2 fold change: -0.08
entinostat
  log2 fold change: 0.025
vorinostat
  log2 fold change: 0.11
citarinostat
  log2 fold change: 0.051
silmitasertib
  log2 fold change: 0.167
[10]
  log2 fold change: 0.033
[11]
  log2 fold change: -0.037

## TAOK3 (UniProt Q9H2K8)
Chain of UniProt Q9H2K8 (Q9H2K8 whole entry, looked up): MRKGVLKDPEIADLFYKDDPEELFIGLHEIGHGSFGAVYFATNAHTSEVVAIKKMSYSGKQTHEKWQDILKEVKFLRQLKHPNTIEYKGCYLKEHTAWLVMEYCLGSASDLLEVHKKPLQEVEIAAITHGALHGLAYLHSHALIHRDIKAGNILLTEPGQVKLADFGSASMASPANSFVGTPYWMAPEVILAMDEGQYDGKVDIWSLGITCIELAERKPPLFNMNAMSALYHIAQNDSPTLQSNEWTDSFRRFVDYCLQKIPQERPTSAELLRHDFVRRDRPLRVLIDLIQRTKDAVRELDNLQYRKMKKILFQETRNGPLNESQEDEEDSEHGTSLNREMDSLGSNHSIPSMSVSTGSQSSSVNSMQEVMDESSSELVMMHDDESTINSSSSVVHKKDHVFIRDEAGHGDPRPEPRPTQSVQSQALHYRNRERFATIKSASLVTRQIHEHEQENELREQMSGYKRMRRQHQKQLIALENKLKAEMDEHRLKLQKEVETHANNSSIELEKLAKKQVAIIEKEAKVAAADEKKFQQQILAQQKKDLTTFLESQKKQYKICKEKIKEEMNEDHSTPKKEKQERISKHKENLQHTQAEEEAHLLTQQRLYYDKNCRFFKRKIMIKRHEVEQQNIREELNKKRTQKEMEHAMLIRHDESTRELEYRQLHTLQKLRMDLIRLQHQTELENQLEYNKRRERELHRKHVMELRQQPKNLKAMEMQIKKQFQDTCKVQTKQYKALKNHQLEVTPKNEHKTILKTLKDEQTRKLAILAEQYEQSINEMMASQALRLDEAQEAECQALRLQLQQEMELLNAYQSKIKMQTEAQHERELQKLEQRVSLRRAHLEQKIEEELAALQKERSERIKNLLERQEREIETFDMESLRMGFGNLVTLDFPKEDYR
bafetinib
  log2 fold change: -0.066
[1]
  log2 fold change: 0.012
nilotinib
  log2 fold change: -0.05
[2]
  log2 fold change: 0.03
dasatinib
  log2 fold change: -0.048
[3]
  log2 fold change: -0.048
[4]
  log2 fold change: 0.025
[5]
  log2 fold change: -0.009
tipifarnib
  log2 fold change: -0.026
mubritinib
  log2 fold change: 0.018
[6]
  log2 fold change: -0.013
[7]
  log2 fold change: -0.149
[8]
  log2 fold change: -0.048
[9]
  log2 fold change: 0
entinostat
  log2 fold change: 0.034
vorinostat
  log2 fold change: 0.036
citarinostat
  log2 fold change: 0.106
silmitasertib
  log2 fold change: 0
[10]
  log2 fold change: 0.021
[11]
  log2 fold change: -0.203

## SNX3 (UniProt O60493)
Chain of UniProt O60493 (O60493 whole entry, looked up): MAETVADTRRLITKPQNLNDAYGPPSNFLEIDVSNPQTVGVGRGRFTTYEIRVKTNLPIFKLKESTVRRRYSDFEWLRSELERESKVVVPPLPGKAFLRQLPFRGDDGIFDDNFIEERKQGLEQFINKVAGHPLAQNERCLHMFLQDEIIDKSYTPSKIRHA
bafetinib
  log2 fold change: 0.01
[1]
  log2 fold change: 0.032
nilotinib
  log2 fold change: -0.034
[2]
  log2 fold change: 0.035
dasatinib
  log2 fold change: -0.163
[3]
  log2 fold change: -0.339 (active)
[4]
  log2 fold change: -0.03
[5]
  log2 fold change: 0.001
tipifarnib
  log2 fold change: 0.019
mubritinib
  log2 fold change: -0.108
[6]
  log2 fold change: -0.014
[7]
  log2 fold change: -0.241
[8]
  log2 fold change: -0.19
[9]
  log2 fold change: -0.001
entinostat
  log2 fold change: 0.025
vorinostat
  log2 fold change: 0.105
citarinostat
  log2 fold change: 0.048
silmitasertib
  log2 fold change: 0.132
[10]
  log2 fold change: -0.037
[11]
  log2 fold change: -0.116

## TJP2 isoform 7 (UniProt Q9UDY2)
Chain of UniProt Q9UDY2 (Q9UDY2 whole entry, looked up): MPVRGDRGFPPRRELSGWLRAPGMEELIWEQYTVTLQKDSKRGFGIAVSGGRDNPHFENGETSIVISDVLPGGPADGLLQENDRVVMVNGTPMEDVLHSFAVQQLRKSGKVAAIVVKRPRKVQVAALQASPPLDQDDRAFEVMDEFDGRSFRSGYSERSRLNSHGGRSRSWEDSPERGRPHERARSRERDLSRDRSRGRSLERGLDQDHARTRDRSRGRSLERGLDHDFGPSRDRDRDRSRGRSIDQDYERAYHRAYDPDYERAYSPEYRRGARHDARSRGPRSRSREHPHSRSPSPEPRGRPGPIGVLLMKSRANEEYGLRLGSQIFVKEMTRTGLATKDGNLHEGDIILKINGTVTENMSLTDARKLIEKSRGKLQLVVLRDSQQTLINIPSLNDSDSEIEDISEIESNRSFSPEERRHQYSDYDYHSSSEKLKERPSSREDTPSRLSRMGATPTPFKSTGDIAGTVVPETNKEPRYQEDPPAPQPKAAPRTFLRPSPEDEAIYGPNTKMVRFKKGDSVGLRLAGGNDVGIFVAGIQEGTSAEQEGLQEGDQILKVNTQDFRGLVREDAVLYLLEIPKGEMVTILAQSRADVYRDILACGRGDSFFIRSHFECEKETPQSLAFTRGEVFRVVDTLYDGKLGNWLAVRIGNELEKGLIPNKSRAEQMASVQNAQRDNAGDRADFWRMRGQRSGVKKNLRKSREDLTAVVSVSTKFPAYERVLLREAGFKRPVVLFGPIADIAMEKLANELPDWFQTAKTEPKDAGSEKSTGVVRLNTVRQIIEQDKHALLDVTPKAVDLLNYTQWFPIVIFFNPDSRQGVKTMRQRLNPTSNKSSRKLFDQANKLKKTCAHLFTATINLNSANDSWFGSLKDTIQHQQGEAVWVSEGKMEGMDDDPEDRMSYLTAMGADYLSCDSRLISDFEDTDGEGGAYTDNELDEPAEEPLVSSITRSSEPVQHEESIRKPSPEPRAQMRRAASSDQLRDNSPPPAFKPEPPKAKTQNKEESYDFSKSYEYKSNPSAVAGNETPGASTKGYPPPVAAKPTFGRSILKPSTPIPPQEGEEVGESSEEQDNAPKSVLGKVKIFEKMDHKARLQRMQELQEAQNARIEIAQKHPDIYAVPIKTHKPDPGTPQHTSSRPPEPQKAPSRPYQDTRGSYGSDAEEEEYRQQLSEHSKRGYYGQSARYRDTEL
bafetinib
  log2 fold change: 0.05
[1]
  log2 fold change: 0.149
nilotinib
  log2 fold change: 0.014
[2]
  log2 fold change: -0.207
dasatinib
  log2 fold change: -0.191
[3]
  log2 fold change: -0.025
[4]
  log2 fold change: 0.009
[5]
  log2 fold change: 0.014
tipifarnib
  log2 fold change: -0.094
mubritinib
  log2 fold change: 0.002
[6]
  log2 fold change: -0.129
[7]
  log2 fold change: -0.007
[8]
  log2 fold change: -0.171
[9]
  log2 fold change: -0.051
entinostat
  log2 fold change: 0.014
vorinostat
  log2 fold change: 0.161
citarinostat
  log2 fold change: 0.039
silmitasertib
  log2 fold change: -0.061
[10]
  log2 fold change: 0.025
[11]
  log2 fold change: -0.167

## SRI (UniProt P30626)
Chain of UniProt P30626 (P30626 whole entry, looked up): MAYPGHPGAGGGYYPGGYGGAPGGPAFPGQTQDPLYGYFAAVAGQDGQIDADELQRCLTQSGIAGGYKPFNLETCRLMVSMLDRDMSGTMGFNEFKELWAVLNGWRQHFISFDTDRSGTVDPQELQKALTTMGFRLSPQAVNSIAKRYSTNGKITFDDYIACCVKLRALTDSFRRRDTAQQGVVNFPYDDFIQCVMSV
bafetinib
  log2 fold change: -0.001
[1]
  log2 fold change: 0.062
nilotinib
  log2 fold change: 0.017
[2]
  log2 fold change: 0.001
dasatinib
  log2 fold change: 0.04
[3]
  log2 fold change: -0.036
[4]
  log2 fold change: 0.113
[5]
  log2 fold change: 0.328
tipifarnib
  log2 fold change: -0.072
mubritinib
  log2 fold change: 0.01
[6]
  log2 fold change: -0.014
[7]
  log2 fold change: 0.081
[8]
  log2 fold change: -0.04
[9]
  log2 fold change: 0
entinostat
  log2 fold change: 0.058
vorinostat
  log2 fold change: -0.044
citarinostat
  log2 fold change: 0.027
silmitasertib
  log2 fold change: -0.004
[10]
  log2 fold change: -0.045
[11]
  log2 fold change: -0.038

— the supplement of paper PMC10849652
